PubChem BioAssay
Several values for one entry are separate records, joined by “and”; a condition that tells them apart may be missing. Identical values can stand only once. Activity calls are given as the source filed them.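 How the source made its calls, unless noted: active means mean z-score across replicates of 1.96 or higher in either the MELAS or the Rieske mutant cell line; inactive means the rest.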

Columns and labels:
[1] = tested on: Hepatitis C virus NS3 helicase; test: blockers of NS3h binding to DNA – biochemical, fluorescence polarization, NIH Clinical Collection, primary screen (AID 743270; call rule not given here); settings: NS3 helicase binding to Cy5-dT15 DNA, stronger effect = higher value, concentration not given here
[2] = molecular target: Single-stranded DNA-binding protein (Escherichia coli (strain K12)) (UniProt P0AGE0); test: SSB-ssDNA binding inhibitors – biochemical, fluorescence polarization, NIH Clinical Collection, counter-screen for HCV NS3 helicase inhibitor project (AID 743271; in the data active means inhibition above about 28%); settings: E. coli SSB-DNA binding, stronger effect = higher value, concentration not given here
[3] = compounds distorting NS3 helicase fluorescence signal – biochemical, NIH Clinical Collection, artefact control for HCV NS3 helicase inhibitor project (AID 743272; call rule not given here;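 further: HCV NS3 helicase with a Cy5 labelled single stranded DNA probe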); settings: fluorescence interference counterscreen, HCV NS3 helicase assay; stronger effect = lower value
[4] = Wnt pathway potentiators raising nuclear beta-catenin – imaging, WNT3A-conditioned medium, mouse C2C12, NPC library, primary screen (AID 1117326; in the data active means nuclear beta-catenin stimulation mostly above about 4.2%, no sharp cut-off; inactive means mostly below about 10%); settings: stronger effect = higher value
[5] = stimulators of insulin release from INS-1E, primary screen, cell-based, 5 mM glucose, NPC library (AID 1117329;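 active means compound raises insulin release from rat beta cells at 5 mM glucose, no numeric limit stated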); settings: rat INS-1E insulin secretion, at 10 µM, stronger effect = higher value
[6] = growth inhibition of GSK3B-pretreated HCT116 cells – cell-based, CellTiter-Glo, 0.2 to 20 µM (AID 1117336;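 active means compounds lowering colon cancer cell viability after pretreatment blocking the GSK3B kinase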); settings: HCT116 viability after GSK3B inhibitor, at 20 µM, stronger effect = higher value
[7] = inhibition of endothelial tube formation, primary screen, imaging, VEGF stimulated, CD31 staining, tube area, NPC library (AID 1117340;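 active means compound that reduces growth-factor-driven endothelial tube area in a mixed cell culture, no cutoff stated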); settings: VEGF-stimulated ADSC/ECFC co-culture, at 10 µM, stronger effect = higher value
[8] = GLP1 release stimulators, primary, NCI-H716, NPC library (AID 1117341;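 active means compound raises GLP1 secretion from the human gut endocrine cells, with no numeric limit stated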); settings: NCI-H716 cells, at 10 µM, stronger effect = higher value
[9] = HCT116 colon cancer cell growth inhibition, primary screen, CellTiter-Glo luminescence, NPC library (AID 1117342;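 active means compounds that lower survival of HCT116 colon cancer cells in the luminescence readout, no numeric limit stated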); settings: at 20 µM (top of the series)
[10] = reduced SW480 viability measured with CellTiter-Glo, NPC library, primary (AID 1117343;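 active means compounds that lower viability of the colon cancer cells in the luminescence readout, with no numeric limit stated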); settings: CellTiter-Glo luminescence; at 20 µM (top of the series)
[11] = NPC library primary testing for decreased DLD-1 cell viability via CellTiter-Glo (AID 1117346;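 active means compounds that lower survival of DLD-1 colon cancer cells in the luminescence readout, no cutoff given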); settings: DLD-1 viability, CellTiter-Glo luminescence; at 20 µM (top of the series)
[12] = molecular target: 6-phosphogluconate dehydrogenase, decarboxylating (Homo sapiens) (UniProt P52209); test: inhibition of human phosphogluconate dehydrogenase – biochemical, recombinant enzyme, NADPH absorbance, primary screen (AID 1159550;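 active means at least 20% inhibition of 6-phosphogluconate dehydrogenase activity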); settings: recombinant 6PGD, NADPH absorbance 341 nm; at 10 µM; stronger effect = higher value
Sequence of 6-phosphogluconate dehydrogenase, decarboxylating (Homo sapiens) (P52209 whole entry, looked up): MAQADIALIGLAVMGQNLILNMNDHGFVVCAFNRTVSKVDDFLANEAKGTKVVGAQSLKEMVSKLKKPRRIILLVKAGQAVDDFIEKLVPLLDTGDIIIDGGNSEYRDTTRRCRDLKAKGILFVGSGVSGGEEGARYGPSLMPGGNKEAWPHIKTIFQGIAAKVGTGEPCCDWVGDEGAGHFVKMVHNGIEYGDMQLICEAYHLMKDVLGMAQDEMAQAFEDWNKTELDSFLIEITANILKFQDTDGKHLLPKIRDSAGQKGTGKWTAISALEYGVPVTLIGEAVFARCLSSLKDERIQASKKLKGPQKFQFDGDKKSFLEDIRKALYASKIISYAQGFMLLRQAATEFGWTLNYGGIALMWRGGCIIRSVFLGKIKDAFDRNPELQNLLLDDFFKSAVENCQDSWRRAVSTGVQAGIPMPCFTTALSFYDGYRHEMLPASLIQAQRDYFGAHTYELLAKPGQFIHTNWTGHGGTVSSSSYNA

[13] = viability loss with induced miR-34 in A549 – imaging, A549 dox-inducible miR-34, nuclei and caspase counts, primary screen (AID 1347080;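 active means compounds whose cell count with miR-34 switched on is under 0.7 times the count with it off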); settings: A549 miR-34 inducible, Hoechst nuclei count, 48 h
[14] = MELAS cybrid and Rieske KO viability enhancers – cell-based, MELAS cybrids, Rieske KO mouse fibroblasts, CellTiter-Glo, primary screen (AID 1508586); settings: low glucose;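 further: z relative to plate mean and SD of compound and empty wells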
[15] = molecular target: NAD(+) hydrolase SARM1 (Homo sapiens) (UniProt Q6SZW1); test: blocking NAD cleavage by SARM1 SAM-TIR – cell lysate, NAD-Glo luminescence (AID 1508614;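 active means compound whose remaining NAD level is above about 45 nM, limit read from the data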); settings: SAM-TIR HEK293T lysate NADase, at 1 µM, stronger effect = higher value
Sequence of NAD(+) hydrolase SARM1 (Homo sapiens) (Q6SZW1 whole entry, looked up, the tested form may be a part): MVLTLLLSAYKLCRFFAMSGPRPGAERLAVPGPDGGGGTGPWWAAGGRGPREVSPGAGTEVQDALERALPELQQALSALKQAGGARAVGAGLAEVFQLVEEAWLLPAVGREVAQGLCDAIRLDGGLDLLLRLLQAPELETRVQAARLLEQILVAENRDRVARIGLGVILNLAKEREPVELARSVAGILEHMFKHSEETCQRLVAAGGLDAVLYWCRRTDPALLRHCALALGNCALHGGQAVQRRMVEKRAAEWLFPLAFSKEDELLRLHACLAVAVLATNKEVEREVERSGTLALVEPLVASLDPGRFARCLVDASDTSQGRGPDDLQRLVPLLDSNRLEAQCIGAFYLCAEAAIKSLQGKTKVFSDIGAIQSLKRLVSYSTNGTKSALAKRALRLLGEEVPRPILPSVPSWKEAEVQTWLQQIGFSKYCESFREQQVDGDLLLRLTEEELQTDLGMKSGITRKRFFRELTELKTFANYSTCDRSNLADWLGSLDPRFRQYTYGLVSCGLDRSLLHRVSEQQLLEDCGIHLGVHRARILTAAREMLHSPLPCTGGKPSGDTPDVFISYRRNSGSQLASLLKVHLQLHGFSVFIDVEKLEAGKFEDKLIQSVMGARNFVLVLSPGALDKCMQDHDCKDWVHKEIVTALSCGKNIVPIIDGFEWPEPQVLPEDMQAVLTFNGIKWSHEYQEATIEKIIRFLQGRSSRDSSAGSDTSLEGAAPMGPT

[16] = molecular target: Mitogen-activated protein kinase 7 (Homo sapiens) (UniProt Q13164); test: Gal4-ERK5 driven luciferase induction – cell-based, HTS, primary screen (AID 1508626;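 active means luciferase signal above three times the same-plate solvent-only control wells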;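 further: luciferase driven by Gal4-ERK5 fusion binding five Gal4 sites before minimal TATA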); settings: HeLa Gal4-ERK5 transactivation, 18 h, at 5 µM, stronger effect = higher value
Sequence of Mitogen-activated protein kinase 7 (Homo sapiens) (Q13164 whole entry, looked up, the tested form may be a part): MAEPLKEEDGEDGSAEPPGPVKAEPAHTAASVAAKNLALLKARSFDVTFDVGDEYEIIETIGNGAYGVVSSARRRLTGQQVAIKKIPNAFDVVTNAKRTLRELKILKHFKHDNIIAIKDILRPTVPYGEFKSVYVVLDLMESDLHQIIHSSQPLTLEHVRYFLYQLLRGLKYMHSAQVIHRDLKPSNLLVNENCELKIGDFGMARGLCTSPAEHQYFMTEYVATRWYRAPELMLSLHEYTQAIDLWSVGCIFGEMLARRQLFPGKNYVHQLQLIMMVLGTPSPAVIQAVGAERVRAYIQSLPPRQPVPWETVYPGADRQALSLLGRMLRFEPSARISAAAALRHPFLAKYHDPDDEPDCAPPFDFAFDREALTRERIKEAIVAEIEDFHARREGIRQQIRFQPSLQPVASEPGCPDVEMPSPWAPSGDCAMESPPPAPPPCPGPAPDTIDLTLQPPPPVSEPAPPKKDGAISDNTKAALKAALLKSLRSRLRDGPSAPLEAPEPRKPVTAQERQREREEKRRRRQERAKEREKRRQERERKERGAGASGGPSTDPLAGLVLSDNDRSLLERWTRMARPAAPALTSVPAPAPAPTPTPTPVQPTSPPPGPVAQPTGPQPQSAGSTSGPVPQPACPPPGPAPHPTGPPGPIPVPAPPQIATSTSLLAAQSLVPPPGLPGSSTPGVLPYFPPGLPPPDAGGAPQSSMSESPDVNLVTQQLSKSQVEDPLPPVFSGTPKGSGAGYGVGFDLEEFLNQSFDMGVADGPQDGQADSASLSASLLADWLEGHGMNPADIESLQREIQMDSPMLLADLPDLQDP

F380Y = test: BK channel mutant inhibitors and activators – cell-based, U2OS BacMam, thallium flux, beta subunits, selectivity assay, profiling panel (AID 1259406;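 active means thallium flux through the channel raised or lowered by more than 3 SD from vehicle-only wells, actives on both sides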;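 further: initial slope of Thallos dye fluorescence rise after thallium is added; log ratio against the mean of 0.3% DMSO vehicle wells on the same plate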); settings: U2OS BacMam BK variants, at 30 µM
F380Y/beta2Delta = test: as above; settings: U2OS BacMam BK variants, at 30 µM
[17] = molecular target: Calcium-activated potassium channel subunit alpha-1 (Homo sapiens) + Leucine-rich repeat-containing protein 26 (Homo sapiens) (UniProt Q12791+Q2I0M4); test: as above; settings: U2OS BacMam BK variants, F380Y/Slo1WT/gamma1, at 30 µM
Sequence of Calcium-activated potassium channel subunit alpha-1 (Homo sapiens) + Leucine-rich repeat-containing protein 26 (Homo sapiens) (Q2I0M4 whole entry, looked up, one chain of several): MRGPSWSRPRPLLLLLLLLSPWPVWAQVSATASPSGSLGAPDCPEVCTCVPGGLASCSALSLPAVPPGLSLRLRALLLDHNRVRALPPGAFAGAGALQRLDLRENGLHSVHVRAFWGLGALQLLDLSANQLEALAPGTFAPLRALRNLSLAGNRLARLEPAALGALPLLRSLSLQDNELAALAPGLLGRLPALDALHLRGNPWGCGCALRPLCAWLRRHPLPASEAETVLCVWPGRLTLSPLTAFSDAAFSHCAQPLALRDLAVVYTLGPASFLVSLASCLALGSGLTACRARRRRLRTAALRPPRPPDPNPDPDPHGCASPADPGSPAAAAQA

[18] = EMT-state selective cytotoxicity in co-culture – imaging, PC-3E GFP, TEM4-18 mCherry, primary screen (AID 1345086;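 active means compounds killing one labelled cell type while sparing the other, by normalised counts and ratio limits, not self-fluorescent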;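 on all read-outs here: cells exposed to compound for 72 h before imaging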;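 on red/green cell ratio (normalised): normalised mesenchymal count divided by normalised epithelial count so high means epithelial killing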); settings: PC-3E GFP / TEM4-18 mCherry co-culture, imaging cell counts, at 1 µM; for red/green cell ratio (normalised): actives lie on both sides, counts scaled to control wells, 1 = unselective
[19] = stronger effect = lower value, cell number ratio, induced over uninduced
[20] = measured here: relative caspase fold change +Dox/-Dox
[21] = measured here: total cells with miR-34 induction, stronger effect = lower value
[22] = measured here: total cells without miR-34 induction
[23] = MELAS cybrid survival, CellTiter-Glo 48 h, stronger effect = higher value
[24] = Rieske KO mouse fibroblast survival, CellTiter-Glo 72 h
[25] = measured here: epithelial PC-3E GFP cell survival
[26] = measured here: mesenchymal TEM4-18 mCherry cell survival

C#C[C@]1(O)CC[C@H]2[C@@H]3CCC4=CC(=O)CC[C@@H]4[C@H]3CC[C@@]21CC
1.41 and 0.657: z-score [14, 24]
inactive: inhibition [1] -3.56% | inhibition [2] -0.1% | fluorescence ratio [3] 0.96 | nuclear beta-catenin stimulation ([4]; at 10 µM) 2.2% | insulin secretion stimulation [5] -1.1% | viability decrease [6] -54.4% | tube area decrease [7] 0.1% | GLP1 secretion stimulation [8] 4.1% | inhibition of viability [9] -5.1% | viability decrease (inhibition) [10] 4.3% | viability decrease (inhibition) [11] -24.6% | inhibition [12] -0.702% | fold change [13, 19] 0.855 and 0.976 and 0.873 | z-score [14, 23] 1.16 and 0.00976 | remaining NAD [15] 10 nM | luciferase signal [16] 44 AU | log fold change Tl+ flux (F380Y) 0.0315 | log fold change Tl+ flux (F380Y/beta2Delta) 0.00649 | log fold change Tl+ flux [17] 0.0485
1.39 and 1.03 and 0.879: fold change [13, 20]
-0.1%: nuclear beta-catenin stimulation ([4]; stimulation, at 2 µM)
8700 and 5730 and 8530: cell count [13, 21]
10200 and 5870 and 9770: cell count [13, 22]

CCCCc1oc2ccccc2c1C(=O)c1cc(I)c(OCCN(CC)CC)c(I)c1
inactive: inhibition [1] -1.97% | inhibition [2] 1.97% | fluorescence ratio [3] 0.95 | insulin secretion stimulation [5] 0.6% | GLP1 secretion stimulation [8] 3.9% | inhibition [12] 7.85% | red/green cell ratio (normalised) [18] 1.08 | z-score [14, 23] -0.425 and -1.46 and 0.238 | remaining NAD [15] 10 nM | luciferase signal [16] 44 AU
1.02: normalised cell number [18, 25]
0.8%: nuclear beta-catenin stimulation ([4]; stimulation, at 2 µM)
active: nuclear beta-catenin stimulation ([4]; at 10 µM) 71.4% | viability decrease [6] 103% | tube area decrease [7] 110% | inhibition of viability [9] 102% | viability decrease (inhibition) [10] 129% | viability decrease (inhibition) [11] 105%
0.341 and -0.317 and -0.0304: z-score [14, 24]
1.1: normalised cell number [18, 26]

Nc1nc2ccc(OC(F)(F)F)cc2s1
0.111 and -0.202 and -1.33: z-score [14, 24]
active: viability decrease (inhibition) [10] 88.8%
inactive: inhibition [1] -5.94% | inhibition [2] -0.87% | fluorescence ratio [3] 0.87 | nuclear beta-catenin stimulation ([4]; at 10 µM) 0.7% | insulin secretion stimulation [5] -2.4% | viability decrease [6] 32.5% | tube area decrease [7] 34% | GLP1 secretion stimulation [8] 0.6% | inhibition of viability [9] 21.7% | viability decrease (inhibition) [11] 47.1% | inhibition [12] 2.66% | red/green cell ratio (normalised) [18] 1.07 | z-score [14, 23] 0.0258 and 0.56 and -1.11 | remaining NAD [15] 10 nM
1.11: normalised cell number [18, 26]
1.04: normalised cell number [18, 25]
-0.8%: nuclear beta-catenin stimulation ([4]; stimulation, at 2 µM)

CN1CCN(CCCN2c3ccccc3Sc3ccc(C(F)(F)F)cc32)CC1
1: normalised cell number [18, 25]
-0.246 and 0.0911 and -0.232: z-score [14, 24]
0.91: normalised cell number [18, 26]
active: viability decrease [6] 110% | tube area decrease [7] 106% | GLP1 secretion stimulation [8] 28.8% | inhibition of viability [9] 112% | viability decrease (inhibition) [10] 132% | viability decrease (inhibition) [11] 99.8% | log fold change Tl+ flux (F380Y/beta2Delta) 0.0861
0.2%: nuclear beta-catenin stimulation ([4]; stimulation, at 2 µM)
inactive: inhibition [1] -1.19% | inhibition [2] 1.44% | fluorescence ratio [3] 0.85 | nuclear beta-catenin stimulation ([4]; at 10 µM) 32.2% | insulin secretion stimulation [5] 6.1% | inhibition [12] 8.36% | red/green cell ratio (normalised) [18] 0.91 | z-score [14, 23] -0.198 and -1.6 and 0.134 | remaining NAD [15] 10 nM | luciferase signal [16] 52 AU | log fold change Tl+ flux (F380Y) 0.0849 | log fold change Tl+ flux [17] 0.0472

C[C@@H](O)[C@H]1C(=O)N2C(C(=O)O)=C(S[C@@H]3CN[C@H](C(=O)N(C)C)C3)[C@H](C)[C@H]12
0.61 and 1.16: fold change [13, 20]
9470 and 9550: cell count [13, 21]
inactive: inhibition [1] 2.77% | inhibition [2] -0.87% | fluorescence ratio [3] 0.99 | nuclear beta-catenin stimulation ([4]; at 10 µM) -1.7% and -0.1% | insulin secretion stimulation [5] 1.9% and 2% | viability decrease [6] -24.1% and -19.8% | tube area decrease [7] -3.2% and 11.7% | GLP1 secretion stimulation [8] -1.2% and -6.2% | inhibition of viability [9] 3.6% and 6.7% | viability decrease (inhibition) [10] 9.5% and 15.1% | viability decrease (inhibition) [11] -2.2% and -3.6% | fold change [13, 19] 0.969 and 0.909 | z-score [14, 23] 0.815 and 0.0614 | remaining NAD [15] 10 nM | log fold change Tl+ flux (F380Y) 0.000985 | log fold change Tl+ flux (F380Y/beta2Delta) -0.00534 | log fold change Tl+ flux [17] -0.0284
9770 and 10500: cell count [13, 22]
1% and 0.5%: nuclear beta-catenin stimulation ([4]; stimulation, at 2 µM)
1.23 and -0.866: z-score [14, 24]

COc1ccccc1N1CCN(CCCNc2cc(=O)n(C)c(=O)n2C)CC1
0.91: normalised cell number [18, 25]
1.01: normalised cell number [18, 26]
0.2%: nuclear beta-catenin stimulation ([4]; stimulation, at 2 µM)
inactive: inhibition [1] -2.77% | inhibition [2] -1.64% | fluorescence ratio [3] 0.96 | nuclear beta-catenin stimulation ([4]; at 10 µM) 4.3% | insulin secretion stimulation [5] 1.1% | viability decrease [6] 1.1% | tube area decrease [7] 1% | GLP1 secretion stimulation [8] -0.1% | inhibition of viability [9] 10.8% | viability decrease (inhibition) [10] -11.2% | viability decrease (inhibition) [11] -9.9% | inhibition [12] -3.41% | red/green cell ratio (normalised) [18] 1.12 | z-score [14, 23] -0.289 and 0.285 | remaining NAD [15] 10 nM | luciferase signal [16] 40 AU | log fold change Tl+ flux (F380Y) -0.0416 | log fold change Tl+ flux (F380Y/beta2Delta) -0.00368 | log fold change Tl+ flux [17] -0.00786
0.041 and 0.0737: z-score [14, 24]

CN(C)CCOC(c1ccccc1)c1ccccc1
1.28: normalised cell number [18, 25]
-1%: nuclear beta-catenin stimulation ([4]; stimulation, at 2 µM)
1.37: normalised cell number [18, 26]
inactive: inhibition [1] -1.19% | inhibition [2] 5.29% | fluorescence ratio [3] 0.99 | nuclear beta-catenin stimulation ([4]; at 10 µM) 0.5% | insulin secretion stimulation [5] 14.4% | viability decrease [6] -17.4% | tube area decrease [7] 1% | GLP1 secretion stimulation [8] 4.4% | inhibition of viability [9] 36.7% | viability decrease (inhibition) [11] 1% | inhibition [12] 11.2% | red/green cell ratio (normalised) [18] 1.07 | z-score [14, 23] -0.301 and 0.806 and -0.802 | remaining NAD [15] 10 nM | luciferase signal [16] 36 AU | log fold change Tl+ flux (F380Y) 0.0428 | log fold change Tl+ flux (F380Y/beta2Delta) 0.0216 | log fold change Tl+ flux [17] -0.0145
0.641 and 0.428 and 1.04: z-score [14, 24]
active: viability decrease (inhibition) [10] 57.8%
